# Experimental data: ChEMBL document CHEMBL2218924, “A broad activity screen in support of a chemogenomic map for kinase signalling research and drug discovery” (Biochem J, 2013)
# Biological target: Receptor-interacting serine/threonine-protein kinase 2 (Homo sapiens) (UniProt O43353)
# Settings: at 1 µM
# Sequence of Receptor-interacting serine/threonine-protein kinase 2 (Homo sapiens) (O43353 whole entry): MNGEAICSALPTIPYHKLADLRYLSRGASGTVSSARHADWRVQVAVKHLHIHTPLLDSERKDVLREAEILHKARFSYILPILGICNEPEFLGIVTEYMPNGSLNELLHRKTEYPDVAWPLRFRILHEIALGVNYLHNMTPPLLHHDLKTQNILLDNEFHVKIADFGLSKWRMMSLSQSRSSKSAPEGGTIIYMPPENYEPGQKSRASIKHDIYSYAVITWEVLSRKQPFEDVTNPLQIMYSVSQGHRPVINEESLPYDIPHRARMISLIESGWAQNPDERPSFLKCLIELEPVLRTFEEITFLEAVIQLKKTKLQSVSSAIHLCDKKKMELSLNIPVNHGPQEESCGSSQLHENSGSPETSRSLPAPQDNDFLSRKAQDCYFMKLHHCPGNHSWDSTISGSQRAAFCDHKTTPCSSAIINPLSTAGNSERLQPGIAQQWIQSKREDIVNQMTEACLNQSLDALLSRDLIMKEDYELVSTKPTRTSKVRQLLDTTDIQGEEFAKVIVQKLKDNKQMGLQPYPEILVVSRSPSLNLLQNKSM
row,SMILES,residual activity [%]
1,c1ccc(-c2cnc(Nc3ccc(OCCN4CCCC4)cc3)s2)cc1,43
2,COc1cc2c(cc1OC)-c1n[nH]c(Nc3cccc(F)c3)c1C2,30
3,O=C1C(Cl)=C(N2C(=O)CCC2=O)C(=O)c2ccccc21,92
4,CCCCc1c(-c2ccc(O)cc2)[nH]c2nccnc12,38
5,O=C(NC(NC(=S)Nc1ccc(F)c([N+](=O)[O-])c1)C(Cl)(Cl)Cl)C(c1ccccc1)c1ccccc1 (stereo not drawn),92
6,NC(=O)c1cccc(-c2cc(Nc3ccc(OC(F)(F)F)cc3)ncn2)c1,93
7,O=C1NC(=O)C(c2cn(CCCn3ccnc3)c3ccccc23)=C1Nc1ccccc1,78
8,Oc1cccc(-c2nc(N3CCOCC3)c3oc4ncccc4c3n2)c1,89
9,CSc1nc(-c2ccc(F)cc2)c(-c2ccnc(NC(C)c3ccccc3)c2)[nH]1 (stereo not drawn),75
10,O=c1c(-c2ccc(F)cc2)c(-c2ccncc2)[nH]n1-c1ccc(Cl)cc1,47
11,COc1ccc(-c2cnc3c(-c4ccsc4)cnn3c2)cc1,99
12,O=C(c1cc2cc(O)ccc2[nH]1)c1cc2cc(O)ccc2[nH]1,18
13,COc1cc2nccc(Oc3ccc(NC(=O)Nc4cc(C)on4)c(Cl)c3)c2cc1OC,21
14,O=C1Cc2c([nH]c3ccc([N+](=O)[O-])cc23)-c2ccccc2N1,53
15,CCN1/C(=C/C(C)=O)Sc2ccc(OC)cc21,71
16,Nc1n[nH]c2nc3ccccc3nc12,94
17,CC(C)c1nn(-c2c(Cl)cccc2Cl)c2nc(Cc3ccc(OCCO)cc3)[nH]c(=O)c12,90
18,Fc1ccc(-c2nc3n(c2-c2ccncc2)CCS3)cc1,65

# Biological target: Receptor-interacting serine/threonine-protein kinase 2 (Homo sapiens) (UniProt O43353)
# Settings: at 10 µM
row,SMILES,residual activity [%]
1,c1ccc(-c2cnc(Nc3ccc(OCCN4CCCC4)cc3)s2)cc1,17
2,COc1cc2c(cc1OC)-c1n[nH]c(Nc3cccc(F)c3)c1C2,17
3,O=C1C(Cl)=C(N2C(=O)CCC2=O)C(=O)c2ccccc21,95
4,CCCCc1c(-c2ccc(O)cc2)[nH]c2nccnc12,30
5,O=C(Nc1ccc(Cl)cc1)c1ccccc1NCc1ccncc1,78
6,O=C(NC(NC(=S)Nc1ccc(F)c([N+](=O)[O-])c1)C(Cl)(Cl)Cl)C(c1ccccc1)c1ccccc1 (stereo not drawn),92
7,O=C1NC(=O)C(c2c[nH]c3ccccc23)=C1c1c[nH]c2ccccc12,74
8,COc1ccc2c(c1)c(C1=C(c3c[nH]c4ccccc34)C(=O)NC1=O)cn2CCCN(C)C,64
9,NC(=O)c1cccc(-c2cc(Nc3ccc(OC(F)(F)F)cc3)ncn2)c1,56
10,O=C1NC(=O)C(c2cn(CCCn3ccnc3)c3ccccc23)=C1Nc1ccccc1,77
11,Oc1cccc(-c2nc(N3CCOCC3)c3oc4ncccc4c3n2)c1,86
12,CSc1nc(-c2ccc(F)cc2)c(-c2ccnc(NC(C)c3ccccc3)c2)[nH]1 (stereo not drawn),30
13,O=c1c(-c2ccc(F)cc2)c(-c2ccncc2)[nH]n1-c1ccc(Cl)cc1,19
14,COc1ccc(-c2cnc3c(-c4ccsc4)cnn3c2)cc1,92
15,O=C(c1cc2cc(O)ccc2[nH]1)c1cc2cc(O)ccc2[nH]1,6
16,O=C1Cc2c([nH]c3ccc([N+](=O)[O-])cc23)-c2ccccc2N1,23
17,CCN1/C(=C/C(C)=O)Sc2ccc(OC)cc21,60
18,O=c1cc(N2CCOCC2)oc2c(-c3ccccc3)cccc12,74
19,CC(C)c1nn(-c2c(Cl)cccc2Cl)c2nc(Cc3ccc(OCCO)cc3)[nH]c(=O)c12,83
20,Fc1ccc(-c2nc3n(c2-c2ccncc2)CCS3)cc1,24
